This is an account of results in PubChem BioAssay AID463173 (ICCB-Longwood Screening Facility, Harvard Medical School, 2010).

The structures appear in SMILES notation. Screen size: about 52,000 compounds; about 4,300 (8.3%) were called active. Cut-off read from the data, not from the text of the source: active = survival mostly below about 52% (no sharp cut-off); inactive = mostly above about 56%. The entries come from a sample that favours actives as a whole.

This assay relates to DeltatarO mutant. Put plainly: growth inhibition of S. aureus wild type versus tarO mutant, primary screen, teichoic acid synthesis inhibitors, RN4220, OD600 (AID 463173). To be noted: OD600, 18 h, stronger effect = lower value, screened at 18.75 µg/mL (by protocol).
With `CCc1ccc(S(=O)(=O)c2nnn3c2nc(N2CCOCC2)c2sccc23)cc1`, the survival is 83% (inactive). On to `CC(=O)Nc1ccc(C(=O)Nc2ccc3c(c2)N(C2CCCC2)C(=O)c2ccccc2S3)cc1`, for which the survival was -4% (active). Next, `COc1ccc(/C=C(\C#N)c2nc3ccccc3c(=O)[nH]2)cc1OC`: 86% (inactive); `Cc1n[nH]c(C)c1S(=O)(=O)N(CC(=O)Nc1ccc(C(F)(F)F)cc1)c1ccc(C(C)C)cc1`: 46% (active); `CSc1cccc(NC(=O)C(c2ccccc2)N2Cc3ccccc3C2=O)c1` (centres undefined): 88% (inactive). Next, `O=C(Nc1cccc(C(F)(F)F)c1)C1CCN(S(=O)(=O)c2cccs2)CC1`: 39% (active); `CNS(=O)(=O)c1cn(CC(=O)Nc2cccc(C(F)(F)F)c2)cc1S(=O)(=O)NC`: 107% (inactive); `O=C(CCn1c(=O)c2cccn2c2cccnc21)N1CCN(c2ccc(Cl)cc2)CC1`: 53% (inactive). Next, `Cc1ccc(NC(=O)CSc2nc(-c3ccco3)cc(C(F)(F)F)n2)cc1`: 129% (inactive); `COc1cc(OC)c(NC(=O)c2cnn(-c3ccccc3)c2-n2cccc2)cc1Cl`: 84% (inactive); `CC1CN(C(=O)N2CCC(C(=O)NCCCc3ccccc3)CC2)c2cc(Cl)ccc2O1` (centres undefined): 56% (inactive). `COc1ccc(Cn2c(=O)c3oc4ccccc4c3n(Cc3cccc(C(F)(F)F)c3)c2=O)cc1`: the survival was 73% (inactive). For the compound `O=C(COc1ccccc1F)Nc1ccc2nc(SCC(=O)N3CCOCC3)sc2c1`, the survival is 79% (inactive).

On to `Cc1ccccc1OC(=O)c1cc(-c2ccc3c(c2)OCCO3)on1`, for which the survival is -1% (active). Next, `O=C(Cc1ccccc1)N(Cc1cccnc1)c1nc2ccc(Cl)cc2s1`: 72% (inactive); `CCOC(=O)c1cnc2cc(-c3ccc(Cl)cc3)nn2c1-c1ccccc1`: 68% (inactive); `COCCOC(=O)c1c(C)oc2c1cc(NS(=O)(=O)c1ccc(Cl)c(C)c1)c1ccccc12`: 44% (active). For the compound `Cc1ccc(C)c(CSC2=NC(C)(C)Nc3ccccc32)c1`, the survival was 80% (inactive).

For the compound `O=C(NCc1ccccc1)c1ccc2c(c1)sc1nc(-c3ccc(F)cc3)cn12`, the survival was 101% (inactive). Next, `Cc1ccc(CCNC(=O)Cn2ncc3c([nH]c4ccc(C)cc43)c2=O)cc1`: 119% (inactive). Regarding `CCOc1ccc2oc(=O)cc(CN3CCN(C(=O)c4ccc(Cl)cc4)CC3)c2c1`, the survival is 86% (inactive). For the compound `COc1cc(CN(C(=O)COc2ccc(C)c(C)c2)c2ccccn2)cc(OC)c1OC`, the survival was 71% (inactive). With `Cc1ccc2[nH]c(=O)c(CN(Cc3ccccc3)C(=O)c3ccco3)cc2c1` the figure was 103% (inactive); with `COc1ccc(CNC(=O)CN2CCSc3ccccc32)c(OC)c1`, 120% (inactive); with `CCS(=O)(=O)N1CCc2cc(C(=O)NCCc3ccc(OC)c(OC)c3)ccc21`, 69% (inactive). With `CCS(=O)(=O)N1CCc2cc(C(=O)NCc3ccc(C)cc3)ccc21` the figure was 82% (inactive); with `CC1=C(C(=O)OC2CCCCCC2)C(c2c(F)cccc2Cl)CC(=O)N1` (centres undefined), 57% (inactive). On to `O=c1cc(-c2ccccc2)nc(SCc2nc(-c3ccc(C(F)(F)F)cc3)no2)[nH]1`, for which the survival was 188% (inactive). With `N#Cc1cccc(NC(=O)CCNS(=O)(=O)c2ccc3c(c2)CCN3C(=O)C2CC2)c1`, the survival is 82% (inactive). With `CCCCC(=O)Nc1cc(-c2nc3cccnc3s2)ccc1C` the figure was 35% (active); with `CCOC(=O)c1cc2c(=O)n3ccccc3nc2n(CC2CCCO2)c1=NC(=O)c1ccc(OCC)cc1` (centres undefined), 51% (inactive); with `COc1ccc(-c2noc(CCC(=O)NCc3ccc(C)cc3)n2)cc1`, 103% (inactive). Next, `CCS(=O)(=O)c1ncc(N(Cc2ccccc2)Cc2ccco2)c(C(=O)Nc2ccccc2C)n1`: 45% (active). Next, `Cc1ccc2cccc(NC(=O)COc3ccccc3[N+](=O)[O-])c2n1`: 75% (inactive); `CCOC(=O)c1[nH]c2ccccc2c1NC(=O)c1ccc(OC)c(OC)c1`: 131% (inactive); `COc1ccccc1CNC(=O)c1cnc2sc(N3CCCCC3)nn2c1=O`: 66% (inactive). `Cc1sc2nc(CN3CCN(C(=O)c4ccco4)CC3)n(C(=O)c3ccco3)c(=O)c2c1C`: the survival is 86% (inactive). As for `COc1ccc(N2CCN(CCCNC(=O)c3cc(Nc4ccc(OC)cc4OC)nc4ccccc34)CC2)cc1`, the survival was 87% (inactive). With `COc1ccc(N(Cc2nnc3n2CCCCC3)C(=O)Nc2ccc(Cl)cc2)cc1Cl` the figure was 85% (inactive). Regarding `COc1cccc(-c2cc(C(F)(F)F)nc(-n3nc(C)c(Br)c3C)n2)c1`, the survival is 41% (active). Take `Cc1c(NC(=O)c2nc3ccccc3nc2N2CCCCC2)cccc1[N+](=O)[O-]`: the survival is 100% (inactive). With `CCN(CC)c1ccc(-n2nc3cc(C)c(NC(=O)c4ccccc4F)cc3n2)cc1`, the survival is 56% (active). Consider `COc1ccc2nc(NC(=O)c3nc(SC(C)C)ncc3Cl)sc2c1`, for which the survival was 93% (inactive).

Turning to `Cc1ccccc1Cc1c(C)nc2nc(SCC(=O)NCCc3ccc(Cl)cc3)nn2c1C`, the survival is 67% (inactive).

Turning to `Cc1ccc(NC(=O)CCC(=O)N2Cc3ccccc3Oc3ncccc32)cc1`, the survival was 49% (inactive). With `O=C(CSc1nc2ccccc2n1Cc1ccccc1)NCc1ccccc1` the figure was 95% (inactive); with `Cc1ccc(Cl)cc1N1CCN(c2ncnc3onc(C)c23)CC1`, 52% (active); with `COc1ccc(Cn2c(SC)nc3ccccc32)cc1`, 97% (inactive). On to `Cc1cccc(NC(=O)CSc2ncc(-c3ccc(Br)cc3)[nH]2)c1`, for which the survival is 110% (inactive).

Regarding `CCC1CCCCN1C(=O)CSc1n[nH]c(-c2ccccc2Cl)n1` (centres undefined), the survival is 102% (inactive). Take `CCCN1CCN(CCCNC(=O)c2cc3c(=O)[nH]c4ccccc4c3s2)CC1`: the survival was 79% (inactive). With `Cc1ccsc1CN(C(=O)COc1ccc(Br)cc1)C1CCS(=O)(=O)C1` (centres undefined) the figure was 73% (inactive); with `Nc1no[n+]([O-])c1C(=O)NCCO`, 65% (inactive); with `COc1ccc2c(Sc3ccc(Cl)cc3)c(C(=O)NCCCN3CCCCC3)[nH]c2c1`, -1% (active). With `Cc1nc2ccccc2n1C(C)c1ccccc1` (centres undefined) the figure was 77% (inactive); with `COc1ccccc1-n1c(=O)n(C)c2c(C(N)=O)nc(-c3cccc(OC)c3OC)nc21`, 83% (inactive). In the case of `CC1Cc2ccccc2N1C(=O)CSc1nnc(-c2cccc(Cl)c2)o1` (centres undefined), the survival is 34% (active). In the case of `Cc1ccc(C)c(NC(=O)Cn2c(=O)n(CCC(=O)NCc3ccc4c(c3)OCO4)c(=O)c3ccccc32)c1`, the survival was 104% (inactive). Next, `COc1ccc(Cn2c(SCC(=O)NCc3ccccc3)nc3ccccc32)cc1`: 117% (inactive).

For the compound `CCOc1ccc(NC(=O)Cn2cc(C(=O)c3ccc(CC)cc3)c(=O)c3cc4c(cc32)OCO4)cc1`, the survival was 86% (inactive). Next, `Cc1ccc(C2=Nc3ccccc3N(CC(=O)Nc3cccc(F)c3)C(=O)C2)cc1C`: 79% (inactive); `COc1ccc(Cl)c2sc(NC(=O)c3ccc(S(=O)(=O)N4CCOCC4)cc3)nc12`: 69% (inactive).

As for `COc1ccc(NC(=O)CCc2nnc3n(C)c(=O)c4sccc4n23)cc1Cl`, the survival was 78% (inactive). In the case of `COc1ccc(Cn2ccc3nc(C)c(C(=O)N4CCN(c5ccccc5)CC4)cc3c2=O)cc1`, the survival was 85% (inactive). With `C=Cc1ccc(CSc2nnc(C)n3c2cc2occc23)cc1` the figure was 42% (active); with `COCCNC(=O)c1ccc(-c2nc(CS(=O)(=O)c3ccccc3)c(C)o2)cc1`, 119% (inactive); with `CC(C)c1ccc(C2N=C(N)Nc3nc4ccccc4n32)cc1` (centres undefined), 101% (inactive).

Regarding `Cc1cccc(-c2noc(CN(C(=O)COc3ccc(Br)cc3C)C(C)C)n2)c1`, the survival is 45% (active). On to `CCOc1ccc(NC(=O)c2cc(S(=O)(=O)N3CCC(C)CC3)cn2C)cc1`, for which the survival is 112% (inactive). With `COc1ccc(N2CCN(C(=O)C3CCN(S(=O)(=O)c4cn(C)cn4)CC3)CC2)cc1` the figure was 69% (inactive).

As to `O=C(CN1C(=O)CSc2ccc(S(=O)(=O)N3CCCCC3)cc21)NCc1ccc(F)cc1Cl`, the survival is 79% (inactive).

Regarding `COc1cc(C(=O)N2CCC(c3ccncc3)CC2)cc(OC)c1OC`, the survival was 88% (inactive). Turning to `Cc1ccc(N(Cc2cccs2)C(=O)C(C)Oc2ccc(Cl)c(C)c2)cc1` (centres undefined), the survival was 58% (inactive).

With `CC1CCC(Nc2ncnc3onc(-c4ccc(Cl)cc4)c23)CC1` (centres undefined), the survival was 47% (active). With `COc1ccccc1C(=O)n1nc(-c2ccccc2)nc1NCc1ccc(Cl)cc1` the figure was 56% (inactive); with `O=C(CCNS(=O)(=O)c1ccc2c(c1)CCCC(=O)N2)NCc1ccc(Cl)cc1`, 96% (inactive). For the compound `CC(=O)N1CCC2(CC1)OC(=O)C(C)=C2C(=O)Nc1cccc(Cl)c1C`, the survival is 70% (inactive). Next, `CC1(C)Cc2[nH]c(=S)c(C#N)cc2CO1`: 88% (inactive); `CCOc1ccc(-c2c(C)nn3c(C)c(C(=O)NCCc4ccccc4)cnc23)cc1OCC`: 54% (inactive). Next, `CCOC(=O)c1cccc(NC(=O)Cc2ccc(NC(=O)N3CCCCc4ccccc43)cc2)c1`: 76% (inactive). With `O=C(Nc1nc(-c2ccc(Br)cc2)ns1)c1ccc(F)cc1`, the survival was 52% (inactive). Next, `CCOC(=O)c1ccc(NS(=O)(=O)c2ccc3c(c2)OCCO3)cc1`: 74% (inactive); `COc1ccccc1NC(=O)c1ccc(COc2ccc(C)c(C)c2)o1`: 1% (active); `COCCCNC(=O)C1CCN(Cc2nc(-c3ccc(OC)c(OC)c3)oc2C)CC1`: 88% (inactive). With `CC(=O)c1ccc(N2CCN(c3ncnc4c3c(-c3ccccc3)cn4-c3ccc(Cl)cc3)CC2)cc1` the figure was 91% (inactive); with `O=C(NCc1ccco1)c1ccc2c(c1)N(Cc1ccccc1F)C(=O)c1ccccc1S2=O` (centres undefined), 90% (inactive); with `CN1CCN(Cc2nc(N)nc(Nc3ccccc3)n2)CC1`, 70% (inactive).

As for `Cc1cc(CN2CCN(c3ccc(F)cc3)CC2)cs1`, the survival is 69% (inactive). As to `COc1ccc(CNC(=O)Cn2c(=O)nc(-c3ccccc3)c3ccccc32)cc1OC`, the survival was 89% (inactive).
